# Experimental data taken from PubChem BioAssay.
# Values without a mark were called inactive. Activity calls are given as the source filed them.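 How the source made its calls, unless noted: active means compounds that lower survival of DLD-1 colon cancer cells in the luminescence readout, no cutoff given; inactive means the rest.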
# Assay: reduced SW480 viability measured with CellTiter-Glo, NPC library, primary (AID 1117343;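 active means compounds that lower viability of the colon cancer cells in the luminescence readout, with no numeric limit stated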)
# Conditions: CellTiter-Glo luminescence; at 20 µM (top of the series)
row,SMILES,viability decrease (inhibition)
1,NC(=O)CC[C@@H]1NC(=O)[C@H](Cc2ccccc2)NC(=O)[C@H](Cc2ccc(O)cc2)NC(=O)CCSSC[C@@H](C(=O)N2CCC[C@H]2C(=O)N[C@@H](CCCN=C(N)N)C(=O)NCC(N)=O)NC(=O)[C@H](CC(N)=O)NC1=O,1.3%
2,NCCNc1ccc(NCCN)c2c1C(=O)c1ccncc1C2=O,1.2%
3,O=C(O)Cc1ccccc1Oc1ccc(Cl)cc1Cl,-5%
4,Cc1ccc(C(C)C)c(O)c1,74.8% (active)
5,CCN1/C(=C/C=C/c2sc3ccccc3[n+]2CC)Sc2ccccc21,103% (active)
6,CCc1cc2cc(OC)c(OC)cc2c(Cc2ccccc2)n1,-9.7%
7,C=C(C)C(=O)OCC(O)CO (stereo not drawn),-10.3%
8,CCCCCCCCCCCC(=O)OCC(O)CO (stereo not drawn),44.7%
9,CN1CCN(C(=O)C2CCCCC2)CC1,28.1%
10,CC(=O)O[C@H]1C[C@@H]2CC[C@H]3[C@H]4C[C@H]([N+]5(C)CCCCC5)[C@@H](OC(C)=O)[C@@]4(C)CC[C@@H]3[C@@]2(C)C[C@H]1[N+]1(C)CCCCC1,-1.7% (active)
11,NS(=O)(=O)c1ccc(N2CCCCS2(=O)=O)cc1,29%
12,NC(=O)NS(=O)(=O)c1ccc(Cl)cc1,-13.4%
13,CCOC(=O)c1cccc(N)c1,35.4%
14,CCCCCCCCCCCCCCCCCC(=O)[O][Al],-3.6%
15,C[C@H](CCC(=O)O)[C@H]1CC[C@H]2[C@@H]3CC[C@@H]4C[C@H](O)CC[C@]4(C)[C@@H]3C[C@H](O)[C@]12C,35.7%
16,O=C(CCOCCOCCOCCOCCC(=O)Nc1c(I)cc(I)c(C(=O)O)c1I)Nc1c(I)cc(I)c(C(=O)O)c1I,-14.8%
17,CC(CC(C#N)(c1ccccc1)C(C)C)N(C)C (stereo not drawn),14.5%
18,CNC(=O)c1cnn(-c2nc(N)c3ncn([C@@H]4O[C@H](CO)[C@@H](O)[C@H]4O)c3n2)c1,6.8%
19,O=C(O)c1cc(=O)c2c3nc4ccccc4oc-3cc(=O)c2[nH]1,17.8%
20,Cc1oc(=O)oc1COC(=O)[C@@H]1N2C(=O)[C@@H](NC(=O)[C@H](N)c3ccccc3)[C@H]2SC1(C)C,25.1%

row,SMILES,viability decrease (inhibition)
1,CCCCCCCCCCCCCC[N+](C)(C)C,122% (active)
2,COc1cc2c(cc1OC)CN(C(=O)[C@H](C)N[C@@H](CCc1ccccc1)C(=O)O)[C@H](C(=O)O)C2,-3.9%
3,CCOC(=O)c1cccnc1,58.1% (active)
4,Cc1cc(CC(=O)O)c(C)n1-c1ccc(Cl)cc1,11.7%
5,CCOC(=O)C(C#N)=C(c1ccccc1)c1ccccc1,18.9%
6,CC1CCCCN1CCCOC(=O)c1ccc(OC2CCCCC2)cc1 (stereo not drawn),111% (active)
7,NC(=S)N/N=C/c1cccnc1,38.7%
8,C[C@@H](N)C(=O)O,44.4%
9,C[N+]1(CC2COC(c3ccccc3)(c3ccccc3)O2)CCCCC1 (stereo not drawn),10.8%
10,O=C(O)CNC(=O)c1ccccc1,24.7%
11,CC(CSC(=O)c1ccccc1)C(=O)N1C[C@@H](Sc2ccccc2)C[C@H]1C(=O)O (stereo partly drawn),47.6%
12,O=C(O)c1ccccc1S,31.6%
13,CC[N+](CC)(CC)CCOC(=O)C(C1CCCC1)C1CCCC1,-14.4%
14,O=C(O)[C@@H]1C(=CCO)O[C@@H]2CC(=O)N12,26%
15,N[C@@H](Cc1cc(I)c(O)c(I)c1)C(=O)O,24.1%
16,Cc1cc(O)c(C)c(C)c1O,-15.7%
17,CC(C)=CCC/C(C)=C/CC/C(C)=C/CCC(=O)OC/C=C(\C)CCC=C(C)C,-3.7%
18,O=C(/C=C/c1ccc(O)c(O)c1)O[C@@H]1C[C@@](OC(=O)/C=C/c2ccc(O)c(O)c2)(C(=O)O)C[C@@H](O)[C@@H]1O,6.5%
19,CCO[C@@H]1O[C@H](C(COCc2ccccc2)OCc2ccccc2)[C@H](OCc2ccccc2)[C@H]1O (stereo partly drawn),63.5% (active)

# Assay: NPC library primary testing for decreased DLD-1 cell viability via CellTiter-Glo (AID 1117346)
# Conditions: DLD-1 viability, CellTiter-Glo luminescence; at 20 µM (top of the series)
row,SMILES,viability decrease (inhibition)
1,NC(=O)CC[C@@H]1NC(=O)[C@H](Cc2ccccc2)NC(=O)[C@H](Cc2ccc(O)cc2)NC(=O)CCSSC[C@@H](C(=O)N2CCC[C@H]2C(=O)N[C@@H](CCCN=C(N)N)C(=O)NCC(N)=O)NC(=O)[C@H](CC(N)=O)NC1=O,-0.2%
2,NCCNc1ccc(NCCN)c2c1C(=O)c1ccncc1C2=O,14.7%
3,O=C(O)Cc1ccccc1Oc1ccc(Cl)cc1Cl,5.9%
4,Cc1ccc(C(C)C)c(O)c1,1.9%
5,CCN1/C(=C/C=C/c2sc3ccccc3[n+]2CC)Sc2ccccc21,102% (active)
6,CCc1cc2cc(OC)c(OC)cc2c(Cc2ccccc2)n1,25.5%
7,C=C(C)C(=O)OCC(O)CO (stereo not drawn),20.3%
8,CCCCCCCCCCCC(=O)OCC(O)CO (stereo not drawn),44.9%
9,CN1CCN(C(=O)C2CCCCC2)CC1,11.9%
10,CC(=O)O[C@H]1C[C@@H]2CC[C@H]3[C@H]4C[C@H]([N+]5(C)CCCCC5)[C@@H](OC(C)=O)[C@@]4(C)CC[C@@H]3[C@@]2(C)C[C@H]1[N+]1(C)CCCCC1,-2.8%
11,NS(=O)(=O)c1ccc(N2CCCCS2(=O)=O)cc1,-6.9%
12,NC(=O)NS(=O)(=O)c1ccc(Cl)cc1,-2.8%
13,CCOC(=O)c1cccc(N)c1,4.45%
14,CCCCCCCCCCCCCCCCCC(=O)[O][Al],-0.7%
15,C[C@H](CCC(=O)O)[C@H]1CC[C@H]2[C@@H]3CC[C@@H]4C[C@H](O)CC[C@]4(C)[C@@H]3C[C@H](O)[C@]12C,9.8% (active)
16,O=C(CCOCCOCCOCCOCCC(=O)Nc1c(I)cc(I)c(C(=O)O)c1I)Nc1c(I)cc(I)c(C(=O)O)c1I,-2.6%
17,CC(CC(C#N)(c1ccccc1)C(C)C)N(C)C (stereo not drawn),-20%
18,CNC(=O)c1cnn(-c2nc(N)c3ncn([C@@H]4O[C@H](CO)[C@@H](O)[C@H]4O)c3n2)c1,-13.2%
19,O=C(O)c1cc(=O)c2c3nc4ccccc4oc-3cc(=O)c2[nH]1,-15.6%
20,Cc1oc(=O)oc1COC(=O)[C@@H]1N2C(=O)[C@@H](NC(=O)[C@H](N)c3ccccc3)[C@H]2SC1(C)C,-14.8%

row,SMILES,viability decrease (inhibition)
1,CCCCCCCCCCCCCC[N+](C)(C)C,103% (active)
2,COc1cc2c(cc1OC)CN(C(=O)[C@H](C)N[C@@H](CCc1ccccc1)C(=O)O)[C@H](C(=O)O)C2,-16.7%
3,CCOC(=O)c1cccnc1,-9.05%
4,Cc1cc(CC(=O)O)c(C)n1-c1ccc(Cl)cc1,-14.3%
5,CCOC(=O)C(C#N)=C(c1ccccc1)c1ccccc1,15.2%
6,CC1CCCCN1CCCOC(=O)c1ccc(OC2CCCCC2)cc1 (stereo not drawn),94.7% (active)
7,NC(=S)N/N=C/c1cccnc1,1.65%
8,C[C@@H](N)C(=O)O,20.8%
9,C[N+]1(CC2COC(c3ccccc3)(c3ccccc3)O2)CCCCC1 (stereo not drawn),0.5%
10,O=C(O)CNC(=O)c1ccccc1,2.1%
11,CC(CSC(=O)c1ccccc1)C(=O)N1C[C@@H](Sc2ccccc2)C[C@H]1C(=O)O (stereo partly drawn),27.7%
12,O=C(O)c1ccccc1S,-3.4%
13,CC[N+](CC)(CC)CCOC(=O)C(C1CCCC1)C1CCCC1,4.1%
14,O=C(O)[C@@H]1C(=CCO)O[C@@H]2CC(=O)N12,-7.7%
15,N[C@@H](Cc1cc(I)c(O)c(I)c1)C(=O)O,-15.2%
16,Cc1cc(O)c(C)c(C)c1O,-26.1%
17,CC(C)=CCC/C(C)=C/CC/C(C)=C/CCC(=O)OC/C=C(\C)CCC=C(C)C,2%
18,O=C(/C=C/c1ccc(O)c(O)c1)O[C@@H]1C[C@@](OC(=O)/C=C/c2ccc(O)c(O)c2)(C(=O)O)C[C@@H](O)[C@@H]1O,-13.6%
19,CCO[C@@H]1O[C@H](C(COCc2ccccc2)OCc2ccccc2)[C@H](OCc2ccccc2)[C@H]1O (stereo partly drawn),44.6% (active)
